# Mcl-1 Bim block: disrupts Bim peptide binding to human Mcl-1; Q07820; inhibition, % at 10 µM; Bead-based flow cytometry, Bim peptide-Mcl-1 binding; 190,000 compounds, 0.1% hits; in the data active = inhibition above about 40%;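 also: 0% = no compound tracer wells and 100% = peptide blocker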
# Target sequence (Q07820 whole entry, looked up): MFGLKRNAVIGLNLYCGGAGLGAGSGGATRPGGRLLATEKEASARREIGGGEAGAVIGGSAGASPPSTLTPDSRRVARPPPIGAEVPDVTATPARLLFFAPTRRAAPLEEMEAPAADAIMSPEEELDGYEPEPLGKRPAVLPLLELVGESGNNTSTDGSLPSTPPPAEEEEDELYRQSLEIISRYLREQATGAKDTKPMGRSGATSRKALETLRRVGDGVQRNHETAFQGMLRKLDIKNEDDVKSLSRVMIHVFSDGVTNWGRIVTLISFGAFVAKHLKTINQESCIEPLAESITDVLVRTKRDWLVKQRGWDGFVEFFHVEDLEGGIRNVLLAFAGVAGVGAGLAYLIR
# MCL1-BIM inh: disrupts human MCL1 binding to BIM-BH3 peptide | inhibition, % at 10.9 µM | 320,000 compounds, 0.68% hits | Q07820 | GST-MCL1 / FITC-Bim-BH3 fluorescence polarization;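 active = inhibition above the mean inhibition of all tested compounds plus 3 SD, set per campaign, cut at about 40% in these data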;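 also: 0% = DMSO wells and 100% = unlabeled Bim-BH3 peptide control; higher means more loss of mP so more displacement of Bim peptide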
# Mcl1 Noxa PPI: Mcl-1/Noxa interaction inhibition; inhibition, % at 21.7 µM; AID 1022; TR-FRET Mcl-1/Noxa peptide binding, 2 h; 220,000 compounds, 1.5% hits; Q07820;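 active = compounds that cut the protein-peptide binding signal by more than 50% relative to plate controls in a single-dose test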;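 also: His-tagged Mcl-1 with rhodamine Noxa BH3 peptide and terbium anti-His antibody; 0% = Mcl-1 plus Noxa peptide wells and 100% = peptide-only wells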
# Bcl-xL primary: inhibitors of human Bcl-xL; Q07817; GST-Bcl-xL / FITC-Bim BH3 peptide fluorescence polarization; inhibition, % at 10.9 µM; 320,000 compounds, 0.7% hits; AID 2129;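 active = inhibition above the mean of all tested compounds plus 3 SD, cutoff set per campaign, cut at about 30% in these data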;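 also: 0% = DMSO wells and 100% = unlabeled Bim-BH3 peptide competitor; inhibitors lower millipolarization by displacing the labeled peptide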
# Target sequence (Q07817 whole entry, looked up): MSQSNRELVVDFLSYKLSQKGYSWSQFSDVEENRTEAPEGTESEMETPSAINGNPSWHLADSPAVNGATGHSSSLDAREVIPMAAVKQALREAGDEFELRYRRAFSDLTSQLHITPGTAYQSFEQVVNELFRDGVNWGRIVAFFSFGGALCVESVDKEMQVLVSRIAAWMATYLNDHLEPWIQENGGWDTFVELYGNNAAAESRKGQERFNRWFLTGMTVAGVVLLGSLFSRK
# GLD-1 TGE inh: GLD-1-TGE RNA interaction inhibition (C. elegans) | purified GLD-1 + fluorescein TGE RNA, fluorescence polarization | Q17339 | inhibition, % at 5.96 µM | 320,000 compounds, 0.44% hits;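 active = percent inhibition above a per-plate cutoff, the plate mean of test compounds plus 3 SD, cut at about 30% in these data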;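 also: 0% = DMSO wells with GLD-1 and probe and 100% = wells lacking GLD-1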
# Mcl1-Bid inh: disrupts binding of human Mcl-1 to Bid peptide. Q07820. inhibition, % at 21.7 µM. TR-FRET Mcl-1/Bid-Dy647 peptide binding, 1536-well. 220,000 compounds, 0.97% hits;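 active = compounds that cut the binding signal by more than half at the single screening dose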;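 also: His-tagged Mcl-1 with europium anti-His antibody binding Bid BH3 peptide; 0% = Mcl-1 plus peptide wells and 100% = peptide-only wells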
# Active calls of the source: *; x = no result given. Rows were chosen to be rich in hits. Some 2.3% of all compounds tested hit in one or more screens of this group.
SMILES,Mcl-1 Bim block,MCL1-BIM inh,Mcl1 Noxa PPI,Bcl-xL primary,GLD-1 TGE inh,Mcl1-Bid inh
CCOC(=O)C1CSc2[nH]c(=O)sc2C1c1ccccc1 (stereo unspecified),0,6,6,16,0,-9
O=C(CCC(=O)c1ccc(Oc2ccccc2)cc1)Nc1cccc(Cl)c1,-9,-7,7,0,1,98*
CCCCc1cc(=O)oc2cc(C)cc(OC(C)C(=O)NC(Cc3c[nH]c4ccc(O)cc34)C(=O)O)c12 (stereo unspecified),x,4,x,-1,5,x
C=C(CCC(=O)c1ccccc1)C(=O)c1ccccc1,-3,7,22,85*,14,11
COC(=O)/C=C1\SC(=NC(=O)c2ccc(OC)cc2)NC1=O,x,3,x,7,-3,x
CCCCCCc1ccc(N2C[C@H](C)[C@@H](CC(=O)NCc3ccccc3)C2=O)cc1,x,5,x,7,41*,x
Cc1ccc(/C=C/C2=Cc3c(sc(NC(=O)CSc4n[nH]c(N)n4)c3C#N)C(C)(C)C2)o1,8,61*,97*,54*,37*,-30
O=C1NC(=O)/C(=C/c2cccc3ccccc23)S1,x,10,x,8,9,x
CCOC(=O)N1CCN(C(=O)c2ccc3c(=O)n(Cc4ccc(OC)cc4)c(=S)[nH]c3c2)CC1,9,34,18,23,18,-35
N#Cc1ccc(C(=O)N2CCN(S(=O)(=O)c3ccc(Br)s3)CC2)cc1,-2,-3,26,0,5,-11
COc1cc(/C=N/Nc2ccccc2[N+](=O)[O-])cc(OC)c1O,2,26,58*,18,1,-13
COc1ccccc1NC(=O)c1cc2cc(Br)ccc2cc1O,x,17,88*,3,9,-34
CCCNC(=O)c1csc2c1CCCCC2,-6,5,8,8,4,-16
CC(C)OC(=O)C[N+](C)(C)CCN1C(=O)C2C(c3ccccc3)C=CC(c3ccccc3)C2C1=O (stereo unspecified),1,14,0,0,55*,-14
Cc1cccc(/C=C2\Sc3ccc(C(=O)N4CCC(C(N)=O)CC4)cc3N(C)C2=O)c1,x,8,x,2,4,x
O=C(Nc1cc2cccc([N+](=O)[O-])c2oc1=O)c1cccs1,0,7,62*,-3,-1,-30
COc1oc(-c2ccc(Cl)cc2)nc1C(F)(F)F,-3,4,6,1,-2,-8
N=C(N)c1ccc(Cl)cc1,0,5,16,3,3,-17
CCCCSc1cc(C)nc(N)n1,x,10,37,7,-7,79*
CC(C)(C)NC(=O)NC(=O)CN1CCN(Cc2ccccc2)CC1,2,-21,13,-31,6,-13
Cc1cc(C)cc(-n2c(N)c(C(=O)Nc3c(C)n(C)n(-c4ccccc4)c3=O)c3nc4ccccc4nc32)c1,-12,0,41,32*,7,-24
O=C(c1cccc(C(=O)N2CCN(c3ncccn3)CC2)c1)N1CCN(c2ncccn2)CC1,-6,3,-15,0,4,-10
Cc1ccc(C2NC(=O)NC(O)(C(F)(F)F)C2C(=O)c2ccccc2)o1 (stereo unspecified),13,5,-14,0,-3,-6
CC(C)(C)c1cc(C(=O)NNC(=O)c2ccc(C(F)(F)F)cc2)no1,x,5,-3,7,7,-8
O=c1c(O)c(-c2cccs2)oc2ccc(Cl)cc12,6,42*,-31,46*,57*,-31
SMILES,Mcl-1 Bim block,MCL1-BIM inh,Mcl1 Noxa PPI,Bcl-xL primary,GLD-1 TGE inh,Mcl1-Bid inh
O=C(CN(C(=O)c1csnn1)c1ccc(F)c(Cl)c1)NC1CCCCC1,x,2,x,2,1,x
Cc1cc(NC2C3CC4CC(C3)CC2C4)n2nnnc2n1 (stereo unspecified),0,2,27,1,8,76*
Cc1cc(C)c2oc(C(=O)Nc3ccc(S(=O)(=O)Nc4nccs4)cc3)cc(=O)c2c1,x,10,83*,10,6,-152
COc1ccccc1NC(=O)COc1cc(Br)c(CNCCCN2CCOCC2)cc1OC,2,1,43,-3,0,89*
O=C1NC(c2ccc(-c3ccccc3[N+](=O)[O-])o2)C(C(=O)c2ccc(F)cc2)C(O)(C(F)(F)F)N1 (stereo unspecified),-2,0,55*,1,0,-3
Cc1c(Cl)cnc(NC(=O)COC(=O)c2ccc3ncsc3c2)c1Cl,-3,29,58*,22,2,66*
O=C(Nc1ccc(F)cc1)Nc1ccc([N+](=O)[O-])cn1,-4,-4,15,1,6,7
CCOC(=O)c1c(NC(C)=O)sc2c(O)c(Br)cc(Br)c12,-3,27,84*,16,5,-15
CCCCCCc1cc2cc(S(=O)(=O)c3ccc(Cl)cc3)c(=O)oc2cc1O,0,-3,2,1,30,7
CCCCNC(=O)CSc1ccc(S(=O)(=O)N2CCOCC2)cn1,x,-1,x,2,-1,x
O=C(CNC(=O)Cc1ccccc1)N=Nc1c(O)[nH]c2ccccc12,x,-4,x,4,-3,x
C[C@H](CO)N1C[C@H](C)[C@@H](CN(C)Cc2ccncc2)Oc2ccc(NC(=O)CCCCCC(=O)Nc3ccccc3N)cc2C1=O,x,x,x,x,3,x
COc1cc(C(=O)N2CCC(NC(=O)C(Cc3ccccc3C)NC(C)=O)CC2)cc(OC)c1OC (stereo unspecified),1,3,-3,7,-4,-19
CC1CCCCN1CCNC(=O)C1CCCN(c2ncnc3c2nc2n3CCCCC2)C1 (stereo unspecified),x,34,x,39*,15,x
O=C(COC(=O)CCNS(=O)(=O)c1ccc2c(c1)OCCO2)NC1CCCc2ccccc21 (stereo unspecified),-47,0,4,2,2,76*
COc1cccc(/C=N/NC(=O)c2cnccn2)c1O,x,4,-37,2,-1,-250
CCOC(=O)c1nnn(-c2nonc2N)c1CS(=O)(=O)c1ccccc1,-1,-6,11,2,3,55*
Cc1cc(Nc2cccc(Cl)n2)n(-c2ccccc2)n1,-9,2,8,3,3,2
CC(=O)Oc1cccc(N2C(=O)c3cccc4c([N+](=O)[O-])ccc(c34)C2=O)c1,x,23,x,23,27,x
CCN1CCCc2cc(CN(CCN3CCOCC3)C(=S)Nc3cccc(OC)c3)ccc21,1,26,60*,21,7,-93
Cc1ccccc1NS(=O)(=O)c1ccc(OCC(=O)N2CCCC2)cc1,-2,-3,58*,-1,3,4
CCS(=O)(=O)c1ccc2oc(Nc3cc(Cl)ccc3OC)nc2c1,x,4,x,0,-2,x
COC(=O)c1nnn(CC(=O)Nc2cccc(OC)c2)c1C(=O)OC,-2,0,12,-1,3,0
O=C(CSc1ncccn1)N/N=C/c1ccc2c(c1)OCO2,x,6,x,4,-1,x
CCOC(=O)C(Cc1ccccc1)C(=O)Nc1ccc(N(CC)CC)cc1 (stereo unspecified),-3,1,60*,4,-1,-29
CCc1c(C)nc2ncnn2c1N1CCC(C(=O)Nc2ccccc2)CC1,1,1,-26,5,4,-3
CCC(CC)CN1CCN=C1Nc1ccccc1,x,-2,x,1,2,x
CCOc1ccc(-c2nc(CSCC(=O)NCCCN3CCCC3=O)c(C)o2)cc1,x,5,x,0,0,x
O=C1CC(=O)c2c1cccc2[N+](=O)[O-],x,x,101*,x,x,12

# Compound activity from PubChem BioAssay.
